GLP-1R inv ag: acts as inverse agonist at human GLP-1 receptor; P43220; HEK293 GLP-1R CRE-luciferase, luminescence, 24 h; GLP-1R form is constitutively active; Potency, µM (series often up to 38.3 µM), without a hit: top-dose activity change, negative = inhibition, most hits filed as inhibitors; actives 1.6% (n = 410,000); also: % is scaled to controls: 0 for no effect and ±100 for the full control effect; nearly all actives have a fitted effect of over 55% in size
Target sequence (P43220 whole entry, looked up): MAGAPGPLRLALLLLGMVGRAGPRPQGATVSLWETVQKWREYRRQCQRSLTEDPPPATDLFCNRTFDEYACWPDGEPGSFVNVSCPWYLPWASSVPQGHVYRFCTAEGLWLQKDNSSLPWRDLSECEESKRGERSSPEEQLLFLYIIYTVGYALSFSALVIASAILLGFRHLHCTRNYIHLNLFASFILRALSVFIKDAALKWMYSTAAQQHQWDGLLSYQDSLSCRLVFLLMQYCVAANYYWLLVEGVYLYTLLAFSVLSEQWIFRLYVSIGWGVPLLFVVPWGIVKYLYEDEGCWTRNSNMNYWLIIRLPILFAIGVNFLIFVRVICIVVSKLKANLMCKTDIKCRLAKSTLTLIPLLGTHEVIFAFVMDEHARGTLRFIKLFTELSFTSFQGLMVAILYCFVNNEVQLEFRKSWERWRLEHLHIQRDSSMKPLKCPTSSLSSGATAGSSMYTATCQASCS
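Assay principle: reduced luminescence from a cAMP-responsive reporter in HEK293 cells co-expressing a constitutively active GLP-1R. Conditions: 24 hr compound incubation, 37 deg C, 5% CO2.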
GLP1R cytotox: cytotoxic in the GLP-1 receptor inverse agonist counter-screen; HEK293 cAMP-luciferase reporter cells, luminescence, 24 h; Potency, µM (top dose mostly 38.3 µM), inactives show at the top dose activity change, negative = inhibition, most hits filed as inhibitors; actives 0.13% (n = 410,000); AID 624418;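 also: loss of luciferase light is scored as toxicity; % is scaled to controls: 0 for no effect and ±100 for the full control effect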
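Luminescence readout: signal drop marks cytotoxicity. Plated cells grew 12 h at 37 °C, 5% CO2, received 23 nL compound for 24 h, then got luciferase reagent, read after 12 min at RT.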
GLP-1R agonist: activates the human GLP-1 receptor | Potency, µM (highest dose often 45.6 µM), without a hit: at the highest dose activation, hits mostly activators | actives 0.007% (n = 380,000) | P43220 | HEK293 GLP-1R CRE-luciferase, luminescence, 4-6 h; cells express a hypersensitive GLP-1R form; also: % of control where 0% means no effect
RORg inh: blocks mouse ROR gamma transcriptional activity. P51450. Drosophila S2 Gal4-RORgamma UAS-luciferase reporter, 20 h. Potency, µM (highest dose often 53.6 µM), without a hit: at the highest dose activity change, negative = inhibition, most hits filed as inhibitors. actives 5.4% (n = 310,000); also: % is scaled to controls: 0 for no effect and ±100 for the full control effect; nearly all actives have a fitted effect of over 60% in size
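Stably transfected Drosophila Schneider cells are the test system, with ROR gamma fused to Gal4 and luciferase under UAS control; luminescence is read after 20 hr of 700 uM copper sulfate induction at ambient temperature.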
VP16 counter: counter-screen for ROR gamma inhibitors: Gal4-VP16 reporter; Drosophila S2 Gal4-VP16 UAS-luciferase, luminescence, 20 h; Potency, µM (top dose mostly 53.6 µM), inactives show at the top dose activity, negative = inhibition, usual class: inhibitors; AID 2546; actives 3.5% (n = 310,000);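 also: Gal4-VP16 expression switched on by copper sulfate through the metallothionein promoter; % is scaled to controls: 0 for no effect and ±100 for the full control effect; nearly all actives have a fitted effect of over 50% in size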
An asterisk follows results filed as active; ? = inconclusive; · = no result shown; [ ] = remark or other dose. Hits are enriched below; roughly 5.9% of the tested compounds scored in any of these assays. Calls follow the shape of the dose curve; as a rule, active = well fitted curve in the direction sought with a large enough effect; inconclusive = small, poorly fitted or top-dose-only effect, or another doubt; inactive = no such curve, though single readings can be large; an effect the other way counts as inactive or inconclusive. Potency is read from the fitted curve at half-maximal effect.

SMILES	GLP-1R inv ag	GLP1R cytotox	GLP-1R agonist	RORg inh	VP16 counter
Cc1ccc(C(O)(C(=O)NN(C(=O)c2ccccc2)c2ccccc2)c2ccc(C)cc2)cc1	-20.4%	-22.8%	-7.2%	13.0%	-15.2%
COCCNC(=S)N/N=C/c1ccc(OCc2ccc(C(=O)OC)cc2)cc1	2.2%	5.0%	9.8%	?	-18.7%
CC(SCc1ccccc1)C(=O)NN=C1CCN(C)CC1 (centres undefined)	17.7%	29.2%	0.0%	7.08µM*	23.5%[0.365 µM]
CC(C)(C)C(=O)N/C(N)=N/c1nc2ccccc2o1	11.2µM*	?	4.8%	3.98µM*	?
CCCCn1cnc2c(c(-c3ccccc3)c(-c3ccccc3)n2Cc2ccco2)c1=N	?	?	-0.4%	-42.2%	-22.4%
COc1ccc(C2C(C(=O)Nc3ccc(C)cc3C)=C(C)Nc3nc4ccccc4n32)c(OC)c1 (centres undefined)	12.8%	-10.3%	0.4%	·	·
CC1C(=O)CC(c2ccc([N+](=O)[O-])cc2)NC1c1ccc([N+](=O)[O-])cc1 (centres undefined)	8.91µM*	-5.2%	0.9%	23.0%	19.1%
CN1CCN(C(=S)c2cn(Cc3ccc(F)cc3)c3ccccc23)CC1	10µM*	-7.2%	10.1%	?	3.4%
CCOC(=O)c1ccc(NC(=S)NCCc2ccc(OC)c(OC)c2)cc1	?	?	11.2%	10µM*	?
C=C(C)CNC(=S)NNC(=O)c1ccncc1	5.7%	0.6%	12.8%	?	-7.1%
CCCCOC(=O)c1cc2c(cn1)[nH]c1ccccc12	·	·	·	15.8µM*	31.6µM*
Cc1cc(C)c(NC(=O)c2cc(S(=O)(=O)N3CCN(c4ccccc4F)CC3)ccc2F)c(C)c1	?	-12.0%	·	·	·
CC1CC(C)CN(C(=S)SCc2nc(N)nc(Nc3ccccc3)n2)C1 (centres undefined)	?	-32.3%	27.4%	5.62µM*	?
COC(=O)c1sccc1S(=O)(=O)N(CC(=O)Nc1ccccc1C)c1ccc(Cl)cc1	?	5.1%	·	·	·
CC(C)NC(=O)CC(=O)Nc1ccc2nc3n(c(=O)c2c1)CCCCC3	-3.7%	5.7%	0.1%	·	·
COc1ccc(C(C)C)cc1S(=O)(=O)NCc1ccccn1	0.0%	6.8%	18.0%	12.6µM*	-8.6%
CCOC(=O)c1c(NC(=O)c2cc3nc(-c4ccc(OC)cc4)cc(C(F)(F)F)n3n2)sc2c1CCC(C)C2 (centres undefined)	2.5%	0.1%	·	·	·
CC1CCCN(CCCOc2ccc(Cl)cc2Br)C1 (centres undefined)	?	-7.9%	-1.8%	20.0%	-3.4%
C=CCNc1nc(-c2cc3ccccc3o2)cs1	?	1.8%	0.1%	-33.2%	?
Cc1nc(NC2CCCCC2)c2nc(-c3ccccc3)n(CCCN3CCCCC3C)c2n1 (centres undefined)	·	·	·	?	-4.5%
S=c1[nH]nc(CCc2ccccc2)n1-c1ccccc1	-17.0%	?	-5.3%	5.62µM*	11.2µM*
Cn1c(=O)c(=O)n(C)c2cc(N3CCCC3)c(NC(=O)c3ccccc3F)cc21	8.9%	-5.1%	·	·	·
COc1ccc2nc(N=Nc3ccc(O)c4ccccc34)sc2c1	-9.9%	-14.4%	-7.5%	1.58µM*	5.01µM*
CCCCn1c(SCC(N)=O)nc2ccc(N3CCOCC3)cc2c1=O	0.0%	-2.7%	12.4%	1.58µM*	10µM*
Cc1cccc(NC(=O)c2nc[nH]c2C(=O)N[C@@H](Cc2ccccc2)C(=O)OCc2ccccc2)c1	?	-9.0%	-0.3%	2.24µM*	10µM*
SMILES	GLP-1R inv ag	GLP1R cytotox	GLP-1R agonist	RORg inh	VP16 counter
Cn1nc(C(F)(F)F)c(-c2ccc(Br)cc2)c1NC(=O)c1ccco1	7.08µM*	-11.5%	-5.0%	38.4%	-24.4%
COc1cc(=O)n(C)c2ccccc12	8.2%	2.7%	0.4%	12.6µM*	0.0%
Cc1ccc(C(=O)Nc2ncc(Cc3ccccc3)s2)o1	-6.8%	-8.1%	-6.3%	11.2µM*	?
CC(C)(C)c1ccc(C(=O)NNC(=O)C2CCCCC2)cc1	11.4%	5.5%	-1.0%	19.5%	-0.2%
CCOC(=O)c1ccc(NC(=O)CN(Cc2ccc(C)cc2)S(=O)(=O)c2ccc(C)cc2)cc1	-5.8%	2.0%	·	·	·
OCCc1c[nH]c2ccc(OCc3ccccc3)cc12	-0.1%	1.4%	2.1%	-14.7%	3.0%
O=C(CNc1cccc2ccccc12)N/N=C/C=C/c1ccco1	?	-6.2%	6.1%	12.6µM*	?
NC1=NC[C@@H](Cc2ccc(O)cc2)N1CCC12CC3CC(CC(C3)C1)C2	8.91µM*	-12.2%	12.4%	·	·
NC(=S)N/N=C/c1c[nH]c2ccc(OCc3ccccc3)cc12	?	?	7.8%	5.01µM*	4.47µM*
Cc1ccc(CCNC(=O)CCCn2c(=O)c3ccccc3n(Cc3ccccc3C)c2=O)cc1	-3.1%	-1.5%	·	·	·
CC(C)C[C@H](NC(=O)[C@H](CC(C)C)NC(=O)[C@H](CCC(N)=O)NC(=O)[C@H](CO)NC(=O)[C@@H]1CCCN1C(=O)[C@H](CO)NC(=O)[C@H](CO)NC(=O)[C@@H](NC(=O)[C@H](Cc1cnc[nH]1)NC(=O)[C@H](CCC(=O)O)NC(=O)[C@H](Cc1ccc(O)cc1)NC(=O)[C@H](CCCCN)NC(=O)[C@H](CCC(N)=O)NC(=O)[C@H](Cc1ccc(O)cc1)NC(=O)[C@H](CC(=O)O)NC(=O)[C@@H](NC(=O)[C@@H]1CCCN1C(=O)[C@H](CC(=O)O)NC(=O)[C@H](CC(N)=O)NC(=O)[C@H](CC(=O)O)NC(=O)CNC(=O)[C@H](CC(=O)O)NC(=O)[C@@H]1CCCN1C(=O)[C@H](CCC(N)=O)NC(=O)[C@H](Cc1ccc(O)cc1)NC(=O)[C@H](C)NC(=O)[C@H](Cc1c[nH]c2ccccc12)NC(=O)[C@H](Cc1ccccc1)NC(=O)[C@@H](NC(=O)[C@@H](N)CO)[C@@H](C)O)[C@@H](C)O)[C@@H](C)O)C(=O)N[C@@H](C)C(=O)N1CCC[C@H]1C(=O)NCC(=O)N[C@@H](CC(=O)O)C(=O)N[C@@H](Cc1ccc(O)cc1)C(=O)O	·	·	·	-1.8%	-9.0%
CCNC(=S)N/N=C/c1ccc(OCC(=O)Nc2ccc(C)cc2)cc1	0.0%	?	-6.3%	17.8µM*	?
CCc1cccc2c(C(=S)N3CCCC3)c[nH]c12	?	-8.3%	13.0%	22.9%	-10.2%
COC(=O)C1=C(CN2CCCc3ccccc32)NC(=O)NC1c1ccc(F)cc1 (centres undefined)	0.0%	2.0%	-0.8%	1.41µM*	?
CCc1ccc(N(C(=O)c2ccoc2C)C(C(=O)NC2CCCC2)c2ccc(OC)cc2)cc1 (centres undefined)	10µM*	?	-4.4%	25.9%	0.9%
COC(=O)C1C(=O)C2=C(CC1C)NC(C)=C(C(=O)OCCOc1ccccc1)C2c1ccc(C)o1 (centres undefined)	11.2µM*	-23.9%	10.0%	-36.7%	-4.0%
COc1ccc(CNC(=O)c2ccc(Cn3nc(C)c([N+](=O)[O-])c3C)o2)cc1	-23.4%	-14.1%	20.1%	5.62µM*	5.01µM*
Cn1c(-c2ccc(F)cc2)cnc1SCC(=O)N1CCCCC1	?	-13.7%	-12.0%	10µM*	?
Cc1cccc(NC(=O)CSc2cccc3cccnc23)c1C	3.8%	-12.1%	13.0%	-39.3%	-8.3%
CC1CC(C)CN(C(=S)Nc2ccc(SC(F)F)cc2)C1 (centres undefined)	?	?	-9.1%	5.01µM*	11.2µM*
COc1ccccc1NC(=S)N1CCN(c2ccccc2F)CC1	-9.6%	-20.4%	-5.3%	?	?
COc1ccc(Cl)cc1NC(=O)C1CC(=O)N(C2CCCCC2)C1 (centres undefined)	?	-15.7%	0.2%	10.7%	-3.5%
N#C/C(=C\c1ccc(OCc2ccc(C(=O)O)cc2)cc1)C(=O)N1CCOCC1	1µM*	-15.5%	-4.4%	?	?
CCC(C)C1NC(=S)N(C2CCCCC2)C1=O (centres undefined)	?	-2.4%	0.0%	6.31µM*	11.2µM*
C[C@@H](C(=O)Nc1ccc2ccccc2c1)[C@@H]1C[C@@]1(C)[C@@H](NS(=O)(=O)c1ccc(-c2ccccc2)cc1)c1ccccc1	·	·	·	-12.2%	0.9%
